# According to PubChem BioAssay AID686978 (National Center for Advancing Translational Sciences (NCATS), 2013):
# In all, about 420,000 compounds went through this assay and about 64,000 (15%) were called active. Inconclusive results (about 27%) are left out. Calls come from the whole dose curve; as a rule, active = well fitted inhibition curve with a large enough effect; inconclusive = small, poorly fitted or top-dose-only effect; inactive = flat fitted curve, though single readings scatter. Only a sample is shown. Entries that show only a call come without a potency.
# Assay: qHTS for Inhibitors of human tyrosyl-DNA phosphodiesterase 1 (TDP1): qHTS in cells in absence of CPT; note: nearly all actives have a fitted effect of over 55% in size
# Conditions: DT40 Tdp1-/- hTDP1 cells, no CPT, ATP luminescence, 48 h; activity change, negative = growth inhibition: at 46.2 µM (top of the series)
# Summary of the method: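 Readout: luminescence from CellTiter-Glo after 30 min in the dark at RT. Cells: DT40 Tdp1-/- with stable hTDP1, 400/well. Exposure: compounds alone, ≥48 hr, 37 °C.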
# Potency is the fitted concentration of half-maximal effect.
row,Structure (SMILES),Potency
1,COc1cccc(-n2c(=O)c3c(C)c(C(=O)N(C)C)sc3n(CC(=O)NCCc3ccc(OC)c(OC)c3)c2=O)c1,inactive
2,CSc1ccccc1OCc1cc(C(=O)N(C)CCc2c(C)n[nH]c2C)no1,inactive
3,COc1ccc(NC(=O)CCNC(=O)Cn2ccc3ccccc3c2=O)c(OC)c1,inactive
4,O=C1CC(c2ccccc2)C(=O)N2C(=O)CC(c3ccccc3)C(=O)N12 (configuration not stated),inactive
5,CN(Cc1cccs1)C(=O)Cc1c[nH]c2ccccc12,inactive
6,O=C(NCCCn1ccnc1)/C(=C\c1ccccc1F)NC(=O)c1ccccc1,inactive
7,CC1C=CCC2C(=O)N(c3cccc(C(=O)N4CCCCCC4)c3)C(=O)C12 (configuration not stated),inactive
8,CCCCN1C(=O)CC(N2CCOCC2)C1=O (configuration not stated),inactive
9,O=C(CS(=O)(=O)c1ccccc1)Nc1ccc(S(=O)(=O)Nc2ccccn2)cc1,inactive
10,COc1cccc(NC(=O)c2ccccc2SC)c1,inactive
11,COC(=O)C(C)NC(=O)COc1ccc2ccccc2c1 (configuration not stated),inactive
12,Oc1ccc(Br)cc1/C=N/Nc1ccccn1,3.66 µM (active)
13,O=C1CC2(CC(c3ccc(Cl)cc3)=NO2)C(=O)N1c1ccccc1 (configuration not stated),inactive
14,COCCNC(=O)C(c1ccc(O)cc1)N(C(=O)CCC(=O)Nc1nccs1)c1ccc(C)cc1 (configuration not stated),inactive
15,CC(C)Sc1nc(N)nc2c1ncn2C1OC(CO)C(O)C1O (configuration not stated),inactive
16,Cc1cc2cc(CNC(=O)c3cccs3)ccc2[nH]1,inactive
17,O=C(c1nnc(-c2ccc(Cl)cc2)o1)C1CCCC1,inactive
18,NS(=O)(=O)c1ccc(CCNS(=O)(=O)c2cccc3cccnc23)cc1,inactive
19,O=C(Cn1nc(CNc2ccc(Cl)cc2)[n+]2c1CCCCC2)c1ccc(Cl)cc1,23.1 µM (active)
20,COc1ccc(NC(=O)CN(C)C(=O)c2n[nH]c3ccccc23)cc1,inactive
21,Cc1ccc2[nH]c3c(=O)n(CC(=O)NCCc4ccc(Cl)cc4)ncc3c2c1,inactive
22,CCOc1ccccc1-n1c(SCC(=O)N2CCCC2)nnc1-c1ccoc1C,inactive

row,Structure (SMILES),Potency
1,S=c1[nH]nc(/C=C/c2ccccc2)o1,inactive
2,Clc1ccc(-c2nnc(-c3ccccc3)nc2N2CCSCC2)cc1,14.6 µM (active)
3,O=C(O)C1CCCN(S(=O)(=O)c2cccc3cccnc23)C1 (configuration not stated),inactive
4,COc1ccc(C2OC(CCc3ccccc3)Cc3[nH]c(=S)[nH]c(=O)c32)cc1 (configuration not stated),18.4 µM (active)
5,CCc1noc(C)c1C(=O)OCC(=O)c1ccc(NC(=O)CC(C)C)cc1,25.9 µM (active)
6,Cc1ccc(CN(C(=O)COc2ccc(Cl)cc2C)C2CCS(=O)(=O)C2)o1 (configuration not stated),23.1 µM (active)
7,Cc1ccnc(N2CCC(C(=O)NC3CCCCCC3)CC2)n1,inactive
8,COc1cccc(CNC(=O)CCC(=O)N2CC3CCCN3c3ccccc32)c1 (configuration not stated),16.4 µM (active)
9,COc1ccc2[nH]cc(CCNc3ncnc4ccc(-c5ccccc5CN(C)C)cc34)c2c1,inactive
10,CCOC(=O)c1ccc(-n2c(CCC(=O)O)ccc2-c2ccccc2)cc1,inactive
11,CCCCNC(=O)N1CCCC(N(C)CCc2ccc(OC)c(OC)c2)C1 (configuration not stated),inactive
12,O=C(CSc1nnc2ccccn12)c1ccccc1,inactive
13,COc1ccc(/C=N/NC(=O)c2ccc3c(c2)OCCO3)c(OC)c1,inactive
14,O=C(Cn1nc(C(F)(F)F)c2c1CCC2)NCc1ccc(F)cc1,inactive
15,CC1(C)CCc2nc(SCc3ccccc3)c(C#N)cc2C1,inactive
16,O=C(NCC1CCC(C(=O)O)CC1)OCc1ccccc1 (configuration not stated),inactive
17,CCC(=O)NCc1cc(-c2nn(C)c(=O)c3ccccc23)ccc1OC,inactive
18,CCN(c1ncnc2c1cnn2-c1ccc(C)cc1)C1CCCCC1,inactive
19,CN(CCO)S(=O)(=O)c1ccc2c(c1)C(=O)c1cc(S(=O)(=O)N(C)CCO)ccc1-2,inactive
20,CCCOc1ccc2c3c(c(=O)oc2c1OCCC)CCC3,23.1 µM (active)
21,COc1ccccc1NC(=O)COC(=O)c1ccccc1SCC(=O)N1CCCC1,inactive
22,O=C(Nc1ccccc1)O/N=C1/CCCc2occc21,inactive

row,Structure (SMILES),Potency
1,O=C(Nc1ccc2cn[nH]c2c1)c1ccc(S(=O)(=O)N2CCOCC2)cc1,inactive
2,COc1ccc(NC(=O)CCCNC(=O)Cn2cnc3sc4c(c3c2=O)CCCC4)cc1OC,inactive
3,CCN(CC)c1ccc(NC(=O)CN2CCN(c3ccccn3)CC2)cc1,inactive
4,CCc1nnc(NC(=O)c2cccs2)s1,inactive
5,COc1ccccc1CNCc1cccs1,inactive
6,CC(=O)c1ccc(Oc2cc(C)nc(-n3nc(C)cc3C)n2)cc1,0.58 µM (active)
7,Cc1ccc(NC(=O)CSCC(=O)N2CCOCC2)cc1,inactive
8,S=C(c1ccccc1)N1CCCC1,inactive
9,CCCC[C@H]1COCCS(=O)(=O)N1Cc1cccc(Cl)c1,inactive
10,CCOc1ccc2nc(NC(=O)c3cc([N+](=O)[O-])ccc3N3CCOCC3)sc2c1,18.4 µM (active)
11,Cc1ccc(C2CC2C(=O)NN)cc1 (configuration not stated),inactive
12,CCOc1cccc(SCc2noc(C(=O)NC(C)C)c2C(=O)O)c1,inactive
13,O=C(NNS(=O)(=O)c1ccc(F)cc1)c1cnccn1,inactive
14,O=C(NNc1ncnc2c1cnn2-c1ccccc1)c1ccco1,inactive
15,COCCCNc1nc2ccccc2nc1NS(=O)(=O)c1ccc(F)cc1,inactive
16,COc1cc(-c2nc(S(=O)(=O)c3ccc(Cl)cc3)c(N(C)C)o2)cc(OC)c1OC,inactive
17,Cc1ccc(S(=O)(=O)NCC(=O)N2CCOCCOCCOCCOCC2)cc1,inactive
18,CCc1cccc2c3c([nH]c12)C(CC)(CC(=O)O)OCC3 (configuration not stated),inactive
19,S=C(Nc1cccc(Cl)c1)Nc1ccc2cn[nH]c2c1,inactive
20,COc1cccc(CN2CCN(Cc3ccc4cccc(F)c4n3)CC2CCO)c1 (configuration not stated),inactive
21,N#CC1(NC(=O)COC(=O)CCN=C2NS(=O)(=O)c3ccccc32)CCCCC1,inactive
22,C=C1O[C@@](CO)(n2cnc3c(N)ncnc32)[C@H](O)[C@@H]1O,inactive

row,Structure (SMILES),Potency
1,COC(=O)[C@@H]1C[C@@]2(O)[C@H](O)[C@H](O)[C@H](O)C[C@H]2N1Cc1ccc(C)s1,inactive
2,Cc1ccc(Sc2ccc(NC(=O)c3ccc(F)cc3)cc2C#N)cc1,11.6 µM (active)
3,O=c1[nH]cnc(O)c1C(c1ccc(F)cc1)c1c(O)nc[nH]c1=O,inactive
4,Cn1c(CCN2CCCCCC2)nc2cc(NC(=O)Nc3ccccc3)ccc21,23.1 µM (active)
5,CC(C)[C@H](NC(=O)c1ccc(F)cc1)C(=O)OCC(=O)NC(=O)c1cccn1C,inactive
6,COC(=O)C1=C(C)N(Cc2ccccc2)C(=NCCCOC(C)C)N[C@H]1c1ccccc1,10.3 µM (active)
7,Cc1ccc(C)c(N2CCN(C(=O)CCc3c(C)nc4c(c3C)c(=O)n(C)c(=O)n4C)CC2)c1,inactive
8,NS(=O)(=O)c1ccc(CCNC(=O)CCCCCn2c(=O)[nH]c3ccccc3c2=O)cc1,inactive
9,O=C(Nc1cccnc1)c1cc([N+](=O)[O-])ccc1Cl,inactive
10,CCOC(=O)C(C)n1nc(-c2ccccc2)c2ccccc2c1=O (configuration not stated),14.6 µM (active)
11,COc1ccc(-c2cnc(SCCNC(=O)c3ccc4c(c3)OCO4)[nH]2)cc1,inactive
12,CC/C(=N\O)C(C)(C)/[N+]([O-])=C/c1ccc(Br)cc1,inactive
13,Cc1cccc(C(=O)OC(C)CN2CCCC2)c1 (configuration not stated),inactive
14,Cc1ccc(OCCCC(=O)Nc2ccc(S(=O)(=O)Nc3cc(C)nc(C)n3)cc2)cc1,inactive
15,O=C(NCCCO)C(=O)Nc1c2c(nn1-c1ccccc1)CSC2,inactive
16,S=C(Nc1ccc(Br)cc1Cl)NC1CCN(Cc2ccccc2)CC1,7.31 µM (active)
17,CC(C)(C)c1csc(NC2=NS(=O)(=O)c3ccccc32)n1,inactive
18,Cc1ccc(SCCN2C(=O)NC(C)(C)C2=O)cc1,inactive
19,OC(c1nc2ccccc2[nH]1)C(O)C(O)C(O)c1nc2ccccc2[nH]1 (configuration not stated),inactive
20,CCN(CC)CCn1c(N)c(S(=O)(=O)c2ccccc2)c2nc3ccccc3nc21,18.4 µM (active)
21,NC(=O)Nc1ccc(/C=C/c2ccnc3ccccc23)cc1,12.6 µM (active)
22,CCSc1nnc(NC(=O)c2cc(=O)c3cc(C)c(C)cc3o2)s1,inactive

row,Structure (SMILES),Potency
1,O=C(O)CCc1cccnc1,inactive
2,Cc1ccnc2nc(C(=O)OCC(=O)N(CC(C)C)CC(C)C)nn12,inactive
3,Cc1ccc(S(=O)(=O)N(C)C)cc1NC(=O)c1n[nH]c(=O)c2ccccc12,23.1 µM (active)
4,CCN(CC)CCNC(=O)C1c2ccccc2C(=O)N(C)C1c1cn(C)c2ccccc12 (configuration not stated),inactive
5,COc1ccc(C2CC(=O)Nc3sc(=N)c4c(N)c(C#N)c(N)nc4c32)cc1OC (configuration not stated),inactive
6,O=C(NN1C(=O)C2C3C=CC(O3)C2C1=O)c1ccncc1 (configuration not stated),inactive
7,COc1ccc(N2CCN(c3nc(-c4ccccc4F)nc4ccccc34)CC2)cc1,16.4 µM (active)
8,Cc1c(C(=O)c2cccc([N+](=O)[O-])c2)c2ccccn2c1CCC#N,inactive
9,CCOC(=O)[C@H]1[C@H]2COc3cc(OC)ccc3[C@@H]2N2C(=O)N(c3ccc(Br)cc3)C(=O)[C@@]12C,18.4 µM (active)
10,CC(C)c1ccc(NC(=O)c2ccc3c(O)c(S(=O)(=O)c4ccccc4)c(=O)[nH]c3c2)cc1,inactive
11,CCCN=C1NC(=O)C(CC(=O)NCCc2ccc(OC)c(OC)c2)S1 (configuration not stated),inactive
12,Cc1cc(C)c(C#N)c(SCc2ccc3c(c2)OCO3)n1,inactive
13,O=C(COC(=O)COc1cc(Cl)c(Cl)cc1Cl)NC1CC1,inactive
14,CCOC(=O)c1c(C)oc2cc(Sc3ccccc3)c(O)c(O)c12,25.9 µM (active)
15,COc1ccc(N2CCN(C(=O)CN3C(=O)COc4ccccc43)CC2)cc1,inactive
16,O=C1NCC(Nc2ccccc2)C(=O)N1 (configuration not stated),inactive
17,CCOc1ccccc1CNC(=O)c1ccc2c(c1)nc1n2CCC(C)C1 (configuration not stated),inactive
18,COc1ccccc1NC(=O)C1=C(C)Nc2nc(SCC(=O)c3ccc(C)cc3)nn2C1c1ccccc1C (configuration not stated),inactive
19,CCCc1ccc(C(=O)COC(=O)CN2C(=O)NC3(CCCCC3C)C2=O)cc1 (configuration not stated),inactive
